This note sets out measurements from PubChem BioAssay.

Experiment [1] can be described thus: inhibitors of TNFa-induced NFkB p65 translocation, primary screen, imaging, HUVEC, MLSMR starter and 10KST1 sets (AID 438;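 active means inhibition above 20% together with a positive visual image hit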;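 further: compound added about 3h40 before a 20 min TNFalpha stimulation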;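 on inhibition: signal is the nuclear over cytoplasmic p65 intensity ratio per well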). To be noted: HUVEC TNFa-induced p65 nuclear translocation; cell count: measured here: nuclei count (cytotoxicity indicator), at 2.08 µM; inhibition: at 2 µM, stronger effect = higher value, 0% TNFa-plus-vehicle, 100% no-TNFa wells.
Experiment [2] in a line: inhibitors of mutant huntingtin aggregation, primary screen, imaging, exon1htt(103Q)mCFP cells, high-content imaging (AID 483;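 active means visual image review flags a hit and inhibition of aggregation exceeds 20%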;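 further: compound exposure lasted 3 days before fixation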;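 on nuclei count: percent of the per-plate median nuclei count of sample wells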). To be noted: exon1htt(103Q)mCFP cell line, aggregate imaging, at 2 µM; inhibition of aggregation: stronger effect = higher value; nuclei count: measured here: cell count, toxicity.
A short description of experiment [3]: inhibitors of E-selectin induction by TNFa, primary screen, imaging, HUVEC, immunofluorescence, MLSMR starter and 10KST1 sets (AID 487;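 active means visually confirmed hit in the image check and inhibition above 20%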;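 on inhibition: signal is fraction of cell area covered by stained E-selectin grains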;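 on nuclei count: 100% = median nuclei count of all wells on the same plate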). The note with it: HUVEC TNFalpha-induced E-selectin immunofluorescence imaging, at 2 µM; inhibition: stronger effect = higher value; nuclei count: measured here: cell number, toxicity.
Experiment [4] deals with Voltage-gated potassium channel subunit beta-2 (Rattus norvegicus) (UniProt P62483). In words: KvBeta enzyme negative modulators, primary screen, biochemical, NADPH fluorescence (AID 622;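 active means fluorescence slope higher than the sample average by over 3 SD, cut at about -0.22 in these data, passing the limit was not always enough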;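 further: slope of raw intensity against log time taken from 70 to 1610 s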). To be noted: recombinant KvBeta, 4-cyanobenzaldehyde reduction, at 10 µM, stronger effect = higher value.
Experiment [5] has the same target. Put plainly: KvBeta positive modulators, primary screen, biochemical, NADPH fluorescence (AID 623;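 active means NADPH fluorescence slope more negative than the mean of all samples by about 3 SD, 99.7% confidence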;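 further: fluorescence intensity change per second fitted from 20 to 320 s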). The note with it: Recombinant KvBeta, NADPH fluorescence decrease slope, 10 min; at 10 µM; stronger effect = lower value.
The target in experiment [6] is Alpha-2C adrenergic receptor (Homo sapiens) (UniProt P18825). Put plainly: modulators of alpha2C/GIRK thallium flux, primary screen, cell-based, HEK293 alpha2C/GIRK1/2 (AID 624;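 active means fluorescence slope after compound addition differing from the mean of all screened samples at 99.7% confidence, in either direction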;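 further: slope of fluorescence ratio to pre-addition baseline per second over 15 to 24 s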). To be noted: thallium flux BTC fluorescence, at 10 µM, actives lie on both sides.
Experiment [7] in a line: inhibitors of Sendai virus-induced IRF3 signaling, primary screen, TLR/RLR signaling modifier project, cell-based, Sendai virus stimulus, luciferase, 10K MLSCN set (AID 602276;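 active means inhibition at or above 50% at 10 µM; inactive means inhibition below 50%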;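 further: firefly luciferase from ISG56 promoter only with Renilla not read in this screen; 0% = Sendai virus plus DMSO and 100% = medium plus DMSO without virus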). To be noted: HEK293 RL24 IRF3 luciferase reporter, at 10 µM, stronger effect = higher value.
Experiment [8] in a line: inhibitors of poly I:C-induced TLR3 signaling, primary screen, cell-based, poly I:C stimulus, luciferase, 10K MLSCN set (AID 602277). The note with it: HEK293-TLR3 RL24 IRF3 luciferase reporter, at 10 µM, stronger effect = higher value. For orientation: Reporter assays use an easily measured gene product as a stand-in for the process of interest.

The source made the active and inactive calls.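 How the source made its calls, unless noted: active means inhibition of the reporter signal at or above 50%; inactive means inhibition below 50%.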

Alpha-2C adrenergic receptor (Homo sapiens), sequence (P18825 whole entry, looked up): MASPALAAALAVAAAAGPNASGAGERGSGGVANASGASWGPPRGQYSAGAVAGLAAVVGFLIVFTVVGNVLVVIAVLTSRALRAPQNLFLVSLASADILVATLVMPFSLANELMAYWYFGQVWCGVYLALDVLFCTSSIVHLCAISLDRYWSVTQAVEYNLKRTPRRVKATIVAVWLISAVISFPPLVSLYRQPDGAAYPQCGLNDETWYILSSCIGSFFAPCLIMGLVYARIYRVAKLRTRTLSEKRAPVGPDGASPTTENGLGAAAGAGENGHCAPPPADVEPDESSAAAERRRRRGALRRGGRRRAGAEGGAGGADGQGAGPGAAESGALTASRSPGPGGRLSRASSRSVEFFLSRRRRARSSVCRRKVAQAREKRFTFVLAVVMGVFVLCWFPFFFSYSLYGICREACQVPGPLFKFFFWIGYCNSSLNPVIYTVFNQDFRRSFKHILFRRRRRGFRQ
Voltage-gated potassium channel subunit beta-2 (Rattus norvegicus), sequence (P62483 whole entry, looked up): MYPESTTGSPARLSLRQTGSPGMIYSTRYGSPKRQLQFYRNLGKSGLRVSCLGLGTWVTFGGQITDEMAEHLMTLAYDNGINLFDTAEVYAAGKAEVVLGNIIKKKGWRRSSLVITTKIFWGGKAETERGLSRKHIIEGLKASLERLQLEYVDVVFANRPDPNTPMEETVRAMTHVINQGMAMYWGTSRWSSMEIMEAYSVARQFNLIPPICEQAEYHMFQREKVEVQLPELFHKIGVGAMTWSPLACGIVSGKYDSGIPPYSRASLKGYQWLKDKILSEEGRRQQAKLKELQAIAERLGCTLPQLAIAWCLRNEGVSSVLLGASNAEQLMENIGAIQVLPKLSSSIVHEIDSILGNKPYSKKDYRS

The term inhibition denotes the relative decrease from the control value, in per cent. Turning to `O=c1c2ccccc2nc(SCc2nc(-c3ccccc3)no2)n1-c1ccc(F)cc1`, the cell count in experiment [1] amounted to 719. For the same compound, the inhibition is -5.5% (inactive) in experiment [1], -58.2% (inactive) in experiment [3], 13.8% (inactive) in experiment [7] and 39.7% (inactive) in experiment [8]. Also, the inhibition of aggregation in experiment [2] was -12.6% (inactive). Further, the nuclei count in experiment [2] amounted to 128%; in experiment [3], 114%. Further, the fluorescence slope in experiment [4] is -0.538 (inactive). Further, the NADPH fluorescence slope in experiment [5] was -3.3e-05 (inactive). In addition, the slope in experiment [6] is 0.00951 (inactive).

As to `Cc1ccc(-c2cn3cccnc3n2)cc1NC(=O)c1ccc(Br)o1`, the cell count in experiment [1] stood at 420. Moreover, the inhibition was 4.7% (inactive) in experiment [1], -274% (inactive) in experiment [3], -11.9% (inactive) in experiment [7] and -53% (inactive) in experiment [8]. Moreover, in experiment [2], the inhibition of aggregation is 30.5% (inactive). In addition, the results for the nuclei count in experiment [2] and in experiment [3] were 66.8% and 103%, respectively. In addition, the fluorescence slope in experiment [4] is -0.0541 (active). In addition, in experiment [5], the NADPH fluorescence slope was 1.6e-06 (inactive). Further, the slope in experiment [6] is 0.00595 (inactive).

As to `COc1ccc(C(=O)CSc2nc(C)cc(=O)[nH]2)cc1`, the cell count in experiment [1] was found to be 291. The inhibition was 6.5% (inactive) in experiment [1], 43.1% (inactive) in experiment [3], 14.8% (inactive) in experiment [7] and 9.5% (inactive) in experiment [8]. Further, the inhibition of aggregation in experiment [2] is 13.9% (inactive). In addition, the results for the nuclei count in experiment [2] and in experiment [3] were 92.1% and 98.7%, respectively. Besides, the fluorescence slope in experiment [4] was -0.506 (inactive). Moreover, in experiment [5], the NADPH fluorescence slope is 2.1e-06 (inactive). Besides, in experiment [6], the slope was 0.0048 (inactive).

As to `Cc1ccc(-c2nc3cc(N)ccc3o2)cc1`, in experiment [1], the cell count was 463. Besides, the inhibition in experiment [1] is 1.1% (inactive); in experiment [3], -58.1% (inactive); in experiment [7], 2.48% (inactive); in experiment [8], -58.1% (inactive). Besides, the inhibition of aggregation in experiment [2] was 11.7% (inactive). The figures for the nuclei count in experiment [2] and in experiment [3] were 101% and 115%, respectively. In experiment [4], the fluorescence slope was -0.0326 (active). The NADPH fluorescence slope in experiment [5] is -3.4e-05 (inactive). Also, in experiment [6], the slope was 0.00542 (inactive).

For `Nc1nc(N2CCN(C/C=C/c3ccccc3)CC2)nc2ccccc12`, in experiment [1], the cell count came out at 563. The inhibition was 7.3% (inactive) in experiment [1], -58.8% (inactive) in experiment [3], 4.65% (inactive) in experiment [7] and 7.48% (inactive) in experiment [8]. For the same compound, the inhibition of aggregation in experiment [2] is 2% (inactive). The figures for the nuclei count in experiment [2] and in experiment [3] were 69.5% and 139%, respectively. Also, the fluorescence slope in experiment [4] is -0.607 (inactive). For the same compound, the NADPH fluorescence slope in experiment [5] was -2.5e-05 (inactive). Moreover, the slope in experiment [6] was 0.00297 (inactive).

With `Cc1nnc(N(C)C(=O)c2cccnc2)s1`, in experiment [1], the cell count was determined as 704. In addition, the inhibition in experiment [1] is -7.5% (inactive); in experiment [3], -47.1% (inactive); in experiment [7], -6.83% (inactive); in experiment [8], -1.4% (inactive). Besides, the inhibition of aggregation in experiment [2] is 8.5% (inactive). Moreover, the nuclei count in experiment [2] and in experiment [3] was 109% throughout. Further, the fluorescence slope in experiment [4] is -0.547 (inactive). In addition, the NADPH fluorescence slope in experiment [5] was 3.7e-05 (inactive). Also, the slope in experiment [6] is 0.0062 (inactive).

For the compound `COc1ccccc1C(=O)Nc1ccc(N2CCN(Cc3ccccc3)CC2)cc1`, in experiment [1], the cell count turned out to be 690. The inhibition was 12% (inactive) in experiment [1], 19.4% (inactive) in experiment [3], 9.6% (inactive) in experiment [7] and -11% (inactive) in experiment [8]. The inhibition of aggregation in experiment [2] is 23.2% (inactive). Moreover, the nuclei count in experiment [2] stood at 95.9%; in experiment [3], 97%. Moreover, the fluorescence slope in experiment [4] is -0.611 (inactive). Also, the NADPH fluorescence slope in experiment [5] was -1.3e-06 (inactive). Besides, in experiment [6], the slope is 0.00369 (inactive).

With `Cn1c(=O)[nH]c(=O)c2c1nc(N1CCCCCC1)n2CCCSc1nc2ccccc2o1`, the cell count in experiment [1] is 256. Further, the inhibition is 4.7% (inactive) in experiment [1], -64.8% (inactive) in experiment [3], 14.2% (inactive) in experiment [7] and 9.47% (inactive) in experiment [8]. Besides, in experiment [2], the inhibition of aggregation is -1.5% (inactive). For the same compound, the nuclei count in experiment [2] turned out to be 102%; in experiment [3], 98.7%. The fluorescence slope in experiment [4] was -0.609 (inactive). The NADPH fluorescence slope in experiment [5] is -4.5e-05 (inactive). Further, the slope in experiment [6] was 0.00527 (inactive).

For `COCCNC(=O)CN1CCN(Cc2cccc(Cl)c2)C1=O`, in experiment [1], the cell count amounted to 752. The inhibition is -11.6% (inactive) in experiment [1], -47.9% (inactive) in experiment [3], 6.1% (inactive) in experiment [7] and 16.8% (inactive) in experiment [8]. Also, in experiment [2], the inhibition of aggregation was 28.6% (inactive). The nuclei count in experiment [2] was found to be 69.7%; in experiment [3], 125%. Also, the fluorescence slope in experiment [4] is -0.536 (inactive). In addition, in experiment [5], the NADPH fluorescence slope was -4.6e-05 (inactive). The slope in experiment [6] was 0.00677 (inactive).

On to `Cc1onc(-c2ccccc2)c1C(=O)N1CCN(C(=O)c2ccco2)CC1`, for which the cell count in experiment [1] is 601. In addition, the inhibition in experiment [1] is 2.2% (inactive); in experiment [3] it was -20.4% (inactive); in experiment [7], 14.1% (inactive); in experiment [8] it was 20.5% (inactive). Moreover, the inhibition of aggregation in experiment [2] is -0.2% (inactive). Also, the figures for the nuclei count in experiment [2] and in experiment [3] were 111% and 93.8%, respectively. Also, in experiment [4], the fluorescence slope was -0.5 (inactive). Besides, in experiment [5], the NADPH fluorescence slope is -4.3e-05 (inactive). Further, in experiment [6], the slope is 0.00556 (inactive).

`C#CCSc1nnc(-c2ccccc2)c(=O)[nH]1`: the cell count in experiment [1] amounted to 903. For the same compound, the inhibition in experiment [1] is -8.2% (inactive); in experiment [3] it was -57.3% (inactive); in experiment [7], -0.0999% (inactive); in experiment [8], -4.88% (inactive). In addition, the inhibition of aggregation in experiment [2] was 0.6% (inactive). The nuclei count amounted to 127% in experiment [2] and 109% in experiment [3]. The fluorescence slope in experiment [4] is -0.505 (inactive). For the same compound, the NADPH fluorescence slope in experiment [5] is -4.9e-05 (inactive). In experiment [6], the slope was 0.00603 (inactive).

Regarding `COc1ccc(CC(=O)Nc2ccc(OC)c(NC(=O)c3ccco3)c2)cc1`, the cell count in experiment [1] was 580. In addition, the inhibition in experiment [1] was 22% (active); in experiment [3], -70.8% (inactive); in experiment [7], -27.5% (inactive); in experiment [8], -49.2% (inactive). Moreover, in experiment [2], the inhibition of aggregation is 4% (inactive). The nuclei count in experiment [2] came out at 99.6%; in experiment [3], 146%. Further, the fluorescence slope in experiment [4] was -0.417 (inactive). The NADPH fluorescence slope in experiment [5] was 9.4e-05 (inactive). For the same compound, the slope in experiment [6] was 0.00901 (inactive).

Consider `CCn1c(SCC(=O)N2c3ccccc3CCc3ccccc32)nc2c1c(=O)n(C)c(=O)n2C`, for which, in experiment [1], the cell count came to 706. Moreover, the inhibition in experiment [1] is -3.2% (inactive); in experiment [3] it was -2.5% (inactive); in experiment [7] it was 5.5% (inactive); in experiment [8], 16.2% (inactive). In addition, in experiment [2], the inhibition of aggregation was 25.6% (inactive). Moreover, the nuclei count in experiment [2] stood at 80.2%; in experiment [3] it was 131%. Further, the fluorescence slope in experiment [4] was -0.516 (inactive). Also, the NADPH fluorescence slope in experiment [5] is -8.1e-05 (inactive). In addition, the slope in experiment [6] was 0.0052 (inactive).

In the case of `CC(C)CC(=O)N1CCN(S(=O)(=O)c2ccc(F)cc2)CC1`, in experiment [1], the cell count turned out to be 662. Further, the inhibition in experiment [1] was 7.7% (inactive); in experiment [3] it was 34.7% (inactive); in experiment [7] it was -4.5% (inactive); in experiment [8], -11.7% (inactive). Moreover, in experiment [2], the inhibition of aggregation was -7.6% (inactive). Besides, the results for the nuclei count in experiment [2] and in experiment [3] were 105% and 86.5%, respectively. Moreover, in experiment [4], the fluorescence slope is -0.401 (inactive). Further, the NADPH fluorescence slope in experiment [5] was 2e-05 (inactive). For the same compound, the slope in experiment [6] is 0.00623 (inactive).
